IL-1B inflam inh – inflammasome signaling inhibition, IL-1 beta readout; THP-1 LPS/ATP IL-1B secretion, AlphaLISA, 16 h; hits give low values; activity change, % at 57.5 µM; hit rate 4.7% among 360,000; in the data active = activity change below about -50%; inconclusive = mostly about -30% to -49%
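THP-1 cells pretreated 1 hr with compounds (up to 57.5 uM final), then stimulated with LPS (250 ng/mL final) plus ATP (1.25 mM final); secreted IL-1B measured by AlphaLISA after 16 hr, decreased signal indicating inhibition.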
DT40 TDP1 CPT – growth inhibition of DT40 Tdp1-/-;hTDP1 cells with camptothecin (screen for TDP1 inhibitors); chicken DT40 Tdp1-/-;hTDP1 cells + 20 nM CPT, ATP luminescence, 48 h; Potency, µM (highest dose often 46.2 µM), most hits filed as inhibitors; hit rate 12% among 420,000; also: nearly all actives have a fitted effect of over 55% in size
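Chicken DT40 Tdp1-/- cells complemented with human TDP1, 400 cells/well, exposed to compounds plus 20 nM camptothecin for at least 48 h at 37 C; viability read as ATP content by CellTiter-Glo luminescence.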
ALOX12 inh – ALOX12 (human) lipoxygenase inhibition; P18054; purified 12hLO, xylenol orange hydroperoxide absorbance; Potency, µM (top dose mostly 108 µM), actives largely listed as inhibitors; hit rate 1.1% among 580,000
Target sequence (P18054 whole entry, looked up): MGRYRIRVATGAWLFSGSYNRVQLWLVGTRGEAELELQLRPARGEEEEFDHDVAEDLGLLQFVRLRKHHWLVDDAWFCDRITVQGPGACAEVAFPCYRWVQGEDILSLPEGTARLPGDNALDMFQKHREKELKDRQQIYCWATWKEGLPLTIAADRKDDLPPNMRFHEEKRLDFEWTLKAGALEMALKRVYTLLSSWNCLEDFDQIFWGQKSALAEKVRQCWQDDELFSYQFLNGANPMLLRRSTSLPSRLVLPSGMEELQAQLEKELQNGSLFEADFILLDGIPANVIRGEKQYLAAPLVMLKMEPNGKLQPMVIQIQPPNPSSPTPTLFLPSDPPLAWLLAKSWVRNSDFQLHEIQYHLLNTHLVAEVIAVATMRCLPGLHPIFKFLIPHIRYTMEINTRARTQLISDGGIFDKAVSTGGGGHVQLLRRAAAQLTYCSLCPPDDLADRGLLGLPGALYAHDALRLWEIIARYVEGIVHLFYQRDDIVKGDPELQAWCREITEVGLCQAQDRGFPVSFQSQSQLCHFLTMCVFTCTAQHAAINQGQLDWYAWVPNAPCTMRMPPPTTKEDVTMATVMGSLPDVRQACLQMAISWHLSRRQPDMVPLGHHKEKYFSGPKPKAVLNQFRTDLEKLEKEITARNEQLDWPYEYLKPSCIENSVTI
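Purified human 12hLO at 150 nM in 25 mM Hepes, 0.01% Triton X-100, pH 7.0, preincubated 15 min at room temperature with compound. Reaction started with 40 uM arachidonic acid, 30 min at room temperature. Hydroperoxide measured by Fe-xylenol orange, 573/405 nm absorbance ratio.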
HT1080NT lethal – kills 2HG-producing HT-1080-NT fibrosarcoma cells; HT-1080-NT fibrosarcoma viability, CellTiter-Glo ATP luminescence, 48 h; Potency, µM (titrated, usually from 46.1 µM), most hits filed as cytotoxic; hit rate 1.6% among 360,000; AID 686970;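 also: NT is the 2HG producing partner of a matched IDH1 knockdown line; nearly all actives have a fitted effect of over 55% in size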
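Compounds were tested in concentration-response format on HT-1080-NT cells for 48 hours at 37 degrees C. Cell viability came from CellTiter-Glo luminescence; curves were classified by r2, response magnitude and activity.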
DT40 TDP1 no CPT – qHTS for Inhibitors of human tyrosyl-DNA phosphodiesterase 1 (TDP1): qHTS in cells in absence of CPT | hit rate 15% among 420,000 | AID 686978, 2013 | DT40 Tdp1-/- hTDP1 cells, no CPT, ATP luminescence, 48 h | Potency, µM (top dose mostly 46.2 µM), usual class: inhibitors; also: nearly all actives have a fitted effect of over 55% in size
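DT40 Tdp1-/-;hTDP1 cells, no CPT (DMSO vehicle only), 400 cells/well; compounds pin-transferred; ≥48 hr, 37 °C; CellTiter-Glo 30 min RT dark, luminescence read.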
HT1080 IDH1KD tx – kills HT-1080 cells with IDH1 knockdown; HT-1080 IDH1 knockdown viability, ATP luminescence, 48 h; Potency, µM (highest dose often 46.1 µM), most hits filed as cytotoxic; hit rate 2% among 360,000
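CellTiter-Glo luminescence after 48 h compound exposure at 37 degrees C of IDH1-knockdown HT-1080 cells in 5% FBS RPMI. %Activity scaled between DMSO wells and cell-free media wells, with curves fitted and assigned curve classes.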
Of the large screens only hits and unclear results are named; the others gave an inactive call; ! = not confirmed by another sample. The full list was thinned out, with hits kept by preference. Unless noted, calls follow the shape of the dose curve; as a rule, active = well fitted curve in the direction sought with a large enough effect; inconclusive = small, poorly fitted or top-dose-only effect, or another doubt; inactive = no such curve, though single readings can be large; an effect the other way counts as inactive or inconclusive.

COCCn1c(=O)[nH]c2cc(C(=O)N3CCN(c4ccccc4)CC3)ccc2c1=O	DT40 TDP1 no CPT inconclusive
Cc1ccc(-c2nnc(Nc3ccc(Cl)c(Cl)c3)c3ccccc23)cc1S(=O)(=O)NCCO	DT40 TDP1 CPT 18.4µM, DT40 TDP1 no CPT 18.4µM (no result: IL-1B inflam inh, HT1080NT lethal, HT1080 IDH1KD tx)
COc1cc(OC)c(NC(=O)c2nc3ccccc3nc2N2CCCCC2)cc1Cl	none (no result: IL-1B inflam inh, DT40 TDP1 CPT, HT1080NT lethal, DT40 TDP1 no CPT, HT1080 IDH1KD tx)
CSc1cccc(NC(=O)CN(C)S(=O)(=O)c2ccc3c(c2)n(C)c(=O)c(=O)n3C)c1	none (no result: IL-1B inflam inh, HT1080NT lethal, HT1080 IDH1KD tx)
CCOC(=O)c1c(CC(C)C)csc1NC(=O)CCl	DT40 TDP1 CPT 13µM, ALOX12 inh inconclusive, DT40 TDP1 no CPT 10.3µM
Cc1nc(N/N=C/c2cccnc2)cc(N2CCOCC2)n1	IL-1B inflam inh -64, DT40 TDP1 CPT inconclusive, DT40 TDP1 no CPT inconclusive
Cn1c2c(c(=O)n(C)c1=O)C(C(F)(F)F)(C(F)(F)F)N=C(c1ccc(Cl)cc1)N2	DT40 TDP1 CPT 0.92µM, HT1080NT lethal inconclusive, DT40 TDP1 no CPT 1.3µM, HT1080 IDH1KD tx 7.3µM (no result: ALOX12 inh)
Cc1cc(Cl)ccc1-c1ccccc1CN	none (no result: IL-1B inflam inh, DT40 TDP1 CPT, HT1080NT lethal, DT40 TDP1 no CPT, HT1080 IDH1KD tx)
Cc1ccc(S(=O)(=O)Oc2c(C)occc2=O)cc1	none (no result: IL-1B inflam inh, DT40 TDP1 CPT, HT1080NT lethal, DT40 TDP1 no CPT, HT1080 IDH1KD tx)
CCn1cc(C(=O)OCC(=O)c2cc(C)n(-c3ccccc3)c2C)c(=O)c2ccc(C)nc21	DT40 TDP1 no CPT inconclusive
Cc1cccc(OCC(=O)Nc2nc(-c3ccc(S(=O)(=O)N4CCOCC4)cc3)cs2)c1	none (no result: IL-1B inflam inh, DT40 TDP1 CPT, HT1080NT lethal, DT40 TDP1 no CPT, HT1080 IDH1KD tx)
Cc1cc2nn(-c3ccc(F)cc3)nc2cc1N	none
COc1cccc(N2CCN(C(=O)c3ccc4c(=O)n(CCc5ccccc5)c(=O)[nH]c4c3)CC2)c1	DT40 TDP1 CPT 15µM, DT40 TDP1 no CPT 7.3µM (no result: IL-1B inflam inh, HT1080NT lethal, HT1080 IDH1KD tx)
O=C(c1cccnc1)N1CCCCC1c1noc(COc2ccc(F)cc2)n1 (stereo unspecified)	none (no result: IL-1B inflam inh, DT40 TDP1 CPT, HT1080NT lethal, DT40 TDP1 no CPT, HT1080 IDH1KD tx)
CCCCN(CC)CCCNC(=O)c1sc2nc(C)cc(C)c2c1-n1cccc1	DT40 TDP1 CPT inconclusive, DT40 TDP1 no CPT 18µM (no result: IL-1B inflam inh, HT1080NT lethal, HT1080 IDH1KD tx)
O=C(O)c1ccc(-c2nnc(-c3ccccc3)o2)cc1	DT40 TDP1 CPT inconclusive, ALOX12 inh inconclusive
CC(C)(C)C(=O)NCCN1C(=O)S/C(=C\c2ccc([N+](=O)[O-])cc2)C1=O	IL-1B inflam inh -73, DT40 TDP1 CPT inconclusive, DT40 TDP1 no CPT 23µM
Cc1ccc(-c2nnc(Nc3ccc4c(c3)OCO4)c3ccccc23)cc1S(=O)(=O)NCCO	DT40 TDP1 CPT inconclusive, DT40 TDP1 no CPT 16.4µM
O=C(CCC(=O)N1CCSc2ccccc21)NCc1cccc(Cl)c1	DT40 TDP1 CPT inconclusive, DT40 TDP1 no CPT inconclusive
Oc1ccc2ccccc2c1CNc1ccccn1	ALOX12 inh 35µM
C/C(=N\OCC(=O)N/N=C/c1ccc(C)cc1O)c1cccs1	DT40 TDP1 CPT 4.61µM, DT40 TDP1 no CPT 4.11µM
CCN(CC)c1ccc(NC(=O)c2[nH]c(C)c(C(C)=O)c2C)c(C)c1	DT40 TDP1 CPT 23.1µM, ALOX12 inh inconclusive, DT40 TDP1 no CPT 18.4µM
